Screens (PubChem)
A selection: hits, their analogues and other compounds. The true share with any hit is near 5.7%.
DRD3 antagonist = qHTS of D3 Dopamine Receptor Antagonist: qHTS | D3R cells, DiscoveRx beta-arrestin luminescence, antagonist mode; active compounds read low | max response, negative = inhibition, % | AID 652054, 2013 | D(3) dopamine receptor (Homo sapiens), P35462 | 360,000 tested, 2.5% active; in the data active means max response below about -50%; inconclusive means no clear call, values can overlap the other calls
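Cells plated overnight at 1500 cells/well, then exposed to library compounds with dopamine controls for 90 minutes at 37 degrees C. DiscoveRx reagent added for 30–60 minutes at room temperature; luminescence read, quantitative HTS format.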
GLP1R cytotox = qHTS of GLP-1 Receptor Inverse Agonists: Cytotox Screen; HEK293 cAMP-luciferase reporter cells, luminescence, 24 h; Potency, µM (top dose mostly 38.3 µM), usual class: inhibitors; 410,000 tested, 0.13% active; AID 624418, 2012;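 further: loss of luciferase light is scored as toxicity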
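Cells in DMEM/10% Nu serum/1% pen-strep, 1536-well format. Pre-incubated 12 h, dosed with 23 nL compound, incubated a further 24 h. Luciferase detection, 12 min at room temp, luminescence.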
GLP1R inv ag = qHTS of GLP-1 Receptor Inverse Agonists (Inhibition Mode). HEK293 GLP-1R CRE-luciferase, luminescence, 24 h; GLP-1R form is constitutively active. Potency, µM (titrated, usually from 38.3 µM), most hits filed as inhibitors. 410,000 tested, 1.6% active; further: nearly all actives have a fitted effect of over 55% in size
Target sequence (P43220 whole entry, looked up): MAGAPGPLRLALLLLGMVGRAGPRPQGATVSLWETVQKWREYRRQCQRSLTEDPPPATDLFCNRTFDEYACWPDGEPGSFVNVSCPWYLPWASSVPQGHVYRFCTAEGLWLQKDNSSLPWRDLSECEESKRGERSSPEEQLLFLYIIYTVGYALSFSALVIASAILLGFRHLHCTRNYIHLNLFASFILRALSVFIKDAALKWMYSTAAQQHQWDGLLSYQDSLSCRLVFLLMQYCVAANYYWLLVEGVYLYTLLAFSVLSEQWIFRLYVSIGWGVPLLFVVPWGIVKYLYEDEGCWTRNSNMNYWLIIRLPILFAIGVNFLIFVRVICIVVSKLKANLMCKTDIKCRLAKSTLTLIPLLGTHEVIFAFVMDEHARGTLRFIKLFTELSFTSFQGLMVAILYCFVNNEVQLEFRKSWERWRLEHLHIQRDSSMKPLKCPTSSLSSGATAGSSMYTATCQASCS
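Seeding at 200 cells/uL, 12 h culture, 24 hr compound treatment, then luciferase reagent and a luminescence read; cells are HEK293 stably expressing a constitutively active GLP-1R plus cAMP-responsive luciferase.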
D3 ag = qHTS of D3 Dopamine Receptor Agonist: qHTS; max activation, %; 410,000 tested, 0.58% active; D(3) dopamine receptor (Homo sapiens), P35462; D3R DiscoveRx beta-arrestin cells, luminescence, 90 min; in the data active means max activation above about 30%
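Cells at 1500/well, incubated overnight, then treated with pinned compounds (dopamine as control) for 90 min at 37 degrees C. DiscoveRx reagent added for 30 - 60 minutes at room temperature; luminescence read.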
ClpP mod = qHTS Assay for Activators of ClpP | ATP-dependent Clp protease proteolytic subunit (Bacillus subtilis (strain 168)), P80244 | purified B. subtilis ClpP, FRET peptide cleavage, 20 min | Potency, µM (highest dose often 57.5 µM) | 340,000 tested, 1.9% active | AID 651965, 2013; active means well fitted falling curve with a large enough effect; inconclusive means small, poorly fitted or top-dose-only effect; inactive means no such curve, though single readings can be large or run the other way; further: the source files actives as falling curves though it sought activators and does not explain the sign; nearly all actives have a fitted effect of over 65% in size
Target sequence (P80244 whole entry, looked up): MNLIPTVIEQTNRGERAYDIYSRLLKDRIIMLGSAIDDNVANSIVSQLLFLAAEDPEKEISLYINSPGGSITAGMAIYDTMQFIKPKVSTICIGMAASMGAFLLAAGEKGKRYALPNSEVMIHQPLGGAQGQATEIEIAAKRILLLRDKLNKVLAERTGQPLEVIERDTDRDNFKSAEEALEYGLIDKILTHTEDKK
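Buffer: 100 mM Tris/HCl pH8, 100 mM KCl, 0.05% low protease BSA, 2.5% glycerol, 0.01% Tween-20. ClpP 10 microg/mL final; 20 min RT; delta FRET normalized to ADEP and DMSO controls.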
GLP1R ag = qHTS of GLP-1 Receptor Agonists; Glucagon-like peptide 1 receptor (Homo sapiens), P43220; HEK293 GLP-1R CRE-luciferase, luminescence, 4-6 h; cells express a hypersensitive GLP-1R form; Potency, µM (highest dose often 45.6 µM), hits mostly activators; 380,000 tested, 0.007% active
A number is an active result; i = inactive; ? = inconclusive; nt = not tested or not shown; [ ] = dose if it differs, or a comment. Unless noted, the call rests on the fitted dose curve; in most records, active means well fitted curve in the direction sought with a large enough effect; inconclusive means small, poorly fitted or top-dose-only effect, or another doubt; inactive means no such curve, though single readings can be large; an effect the other way counts as inactive or inconclusive.

SMILES	DRD3 antagonist	GLP1R cytotox	GLP1R inv ag	D3 ag	ClpP mod	GLP1R ag
COc1ccc(C(C(=O)Nc2ccc3c(c2)OCCO3)n2c(=O)c(-c3ccco3)nc3ccccc32)cc1 (stereo not drawn)	i	i	?	i	i	nt
COCc1ccc(-c2c(-c3ccc(OC)cc3)oc(=O)c3cc(OC)c(OC)cc23)cc1	i	i	?	34	32µM	i
COc1ccc(C(=O)NCCn2cc(SCC(=O)NCc3ccco3)c3ccccc32)cc1	-69	i	?	i	i	i
Cc1ccccc1OCC(O)CNC1CCC(NCC(O)COc2ccccc2C)CC1 (stereo not drawn)	i	?	1.3µM	i	nt	i
CCOC(=O)c1ccc(N2CCN(c3ccccc3F)CC2)c(NC(=O)Nc2ccccc2)c1	i	i	2.5µM	i	i	i
COc1ccc(-c2cc(C(F)(F)F)nc(SCCC(=O)Nc3cc(C)ccc3O)n2)cc1	nt	i	i	37	i	i
CN1[C@@H]2CC[C@H]1CC(OC(=O)[C@@H](O)c1ccccc1)C2 (stereo partly drawn)	nt	nt	nt	nt	nt	i
CC(C)(C)c1cc(/C=C2\NC(=O)NC2=O)cc(C(C)(C)C)c1O	i	i	?	i	i	i
COc1cccc(-c2cc(C(F)(F)F)nc(NCCc3ccccc3)n2)c1	nt	i	?	i	28µM	i
Cc1c(Cl)cccc1NC(=O)Nc1nnc(N2CCCCCC2)s1	nt	i	i	i	i	nt
CCO[C@H]1OC(C(=O)O)=C[C@@H](c2cn(C(C)=O)c3ccccc23)[C@@H]1CCCO	i	i	i	i	i	i
CCCC(CCC)C(=O)Nc1ccc2c(c1)N(C(=O)CN1CCN(C)CC1)c1ccccc1CC2	i	?	7.9µM	i	nt	i
CCOC(=O)Nc1ccc2c(c1)N(C(=O)CN1CCN(C)CC1)c1ccccc1S2	i	?	?	i	i	i
CC(C)N(Cc1ccccc1)C(=O)CCc1ccccc1	i	i	?	i	i	i
CC(=O)c1ccc(N2CCN(c3ccc(NC(=O)c4cccs4)cc3C(=O)O)CC2)cc1	nt	i	i	i	i	nt
CCN1CCN(C(=S)Nc2ccc3nc(N4CCN(CC)CC4)cc(C)c3c2)CC1	i	?	i	i	?	i
CCOC(=O)c1c(O)c2c(n(Cc3ccco3)c1=O)CCCC2	i	i	i	43.6	i	i
Cc1cc2c(cc1C)CSC(c1c(O)ccc3ccccc13)SC2	i	?	13µM	i	i	i
O=C(c1ccc2c(c1)N(Cc1ccccc1)C(=O)c1ccccc1S2(=O)=O)N1CCOCC1	nt	i	i	i	i	nt
CN1CCN(S(=O)(=O)c2cc(C(F)(F)F)ccc2Cl)CC1	i	i	i	i	i	i
CCCOC(=O)C1=C(C)NC2=C(C(=O)CC(C)(C)C2)C1c1ccc(N(C)C)cc1 (stereo not drawn)	i	i	i	i	i	i
CCOc1c(Br)cc(C2C=C(C(=O)O)Nc3ncnn32)cc1OC (stereo not drawn)	nt	i	i	i	i	i
N/C(=N/OC(=O)c1cccc([N+](=O)[O-])c1)c1cccc([N+](=O)[O-])c1	-53.1	i[7.66 µM]	i[7.66 µM]	i	i	i
CC1(C(=O)NCc2ccccc2)Cc2c(-c3ccc(C(N)=O)cc3)ccnc2O1 (stereo not drawn)	?	?	6.3µM	58	?	i
Cc1ccc(N(CC(=O)NCCSCc2ccco2)S(=O)(=O)c2ccc(F)cc2)cc1	i	i	?	i	i	i
SMILES	DRD3 antagonist	GLP1R cytotox	GLP1R inv ag	D3 ag	ClpP mod	GLP1R ag
Clc1ccccc1N1CCN(Cc2ccc(Br)o2)CC1	-60	i	?	i	i	i
N#CC(=C1C=CC(=NO)C(Cl)=C1)c1ccccc1	-82	i	i	i	i	i
Cc1c(C(=O)Nc2ccc3oc(-c4cccnc4)nc3c2)oc2ccccc12	i	i	i	i	8.91µM	i
O=c1oc2ccccc2cc1-c1csc(Cc2nc(-c3ccc(Cl)cc3)cs2)n1	i	i	i	i	i	i
CC1(C(=O)NS(=O)(=O)c2ccc(Cl)cc2)CCN1C(=O)Cc1cccs1 (stereo not drawn)	i	i	?	i	i	i
CCCSCCCNC(=O)Cn1c(-c2cccs2)cc2ccccc21	nt	i	?	i	28.2µM	nt
COc1cc2c(cc1OC)-c1cc(NC3CCCCCC3)nc(=O)n1CC2	i	i	i	i	25µM	?
Cc1ccc2oc(C(=O)Nc3cccc(-c4nc5ccccc5s4)c3)c(C)c2c1	nt	i	i	i	?	nt
CN(CCOC(=O)c1cccc(F)c1)Cc1ccccc1	-88	?	?	i	i	i
CNC(=S)N/N=C(\C)c1ccc(C(C)(C)C)cc1	i	i	i	i	i	i
N#Cc1ccc(C(C(=O)NCc2ccccc2)n2c(=O)c(-c3cc4ccccc4[nH]3)nc3ccccc32)cc1 (stereo not drawn)	i	i	?	i	i	nt
CCOC(=O)C1(Cc2cccc(OC)c2)CCN(Cc2ccccc2OC)CC1	?	i	?	i	nt	i
COc1ccc(CN(C)C(=O)CNC(=O)Cc2cccc3ccccc23)c(OC)c1OC	i	i	i	i	i	i
O=C(CN1CCCCC1)N1CCc2ccccc21	-86	i	i	i	nt	i
O=C(Nc1ccccc1)c1cc(C2CCCCN2S(=O)(=O)Cc2cccc(C(F)(F)F)c2)on1 (stereo not drawn)	i	i	?	i	i	i
CCOC(=O)C1(C)CCN1C(=O)c1cc(F)cc(F)c1 (stereo not drawn)	i	i	i	i	i	i
CCOC(=O)N1CCN(S(=O)(=O)c2ccc(C(=O)N(CCN(C)C)c3nc4ccc(Cl)cc4s3)cc2)CC1	?	i	8.9µM	i	i	i
CCOc1ccc(CN2CCNC(=O)C2CC(=O)NCCN2CCOC2=O)cc1 (stereo not drawn)	i	i	i	i	28µM	i
COc1ccc2sc(N(Cc3cccnc3)C(=O)c3ccc4c(c3)OCCO4)nc2c1	nt	i	i	i	?	nt
COc1cccc(NC(=O)c2oc3ccccc3c2NC(=O)c2ccc(F)c(F)c2)c1	nt	i	i	i	?	nt
O=C1CC(O)(C(F)F)Oc2ccc3ccccc3c21 (stereo not drawn)	i	i	i	i	25.1µM	i
CCCCCCCCCCCCCCCC[N+](C)(C)CCl	i	?	3.55µM	i	i	i
